# Screening results deposited in PubChem by National Center for Advancing Translational Sciences (NCATS).
# MCF10A rereplic – induces DNA re-replication in MCF 10a normal breast cells; Potency, µM (series often up to 46.1 µM), for inactives: at the top dose activity, positive = re-replication, hits mostly activators; MCF 10A DNA re-replication, Hoechst nuclear intensity, 48 h; 2.9% of 350,000 active; AID 624296; note: % of control where 0% means no effect; nearly all actives have a fitted effect of over 50% in size
# KB-V1 cytotox – KB-V1 MDR subline cytotoxicity | KB-V1 MDR cells viability, CellTiter-Glo, 72 h | Potency, µM (titrated, usually from 46.1 µM), hits mostly cytotoxic | 3.4% of 400,000 active | AID 1347076; note: % is set by controls: 0 for no effect and ±100 for the full control effect; nearly all actives have a fitted effect of over 60% in size
#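 KB-V1, DMEM (no phenol red) + 10% FBS; cpd pin-transferred, titration series; 72 h, 37 degrees C; CellTiter-Glo, luminescence. Data normalized, curve-fit.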
# SW480 rereplic – DNA re-replication induction in SW480 cells. SW480 DNA re-replication, Hoechst DNA content imaging, 48 h. Potency, µM (top dose mostly 46.1 µM), for the others: at the highest dose re-replication activation, actives largely listed as activators. 1.8% of 340,000 active; note: % of control where 0% means no effect; nearly all actives have a fitted effect of over 55% in size
#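 SW480 cells exposed to compounds for 48 hr at 37 C, 5% CO2, then Hoechst-stained 40 min. Nuclear DNA content imaged by fluorescence scanning (405 nm excitation, 500-530 nm emission); re-replication scored as increased high-intensity nuclei.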
# KB-3-1 tox – kills parental KB-3-1 adenocarcinoma cells; KB-3-1 viability, CellTiter-Glo ATP luminescence, 72 h; Potency, µM (titrated, usually from 46.1 µM), most hits filed as cytotoxic; 1.4% of 400,000 active; AID 1347075; note: % is set by controls: 0 for no effect and ±100 for the full control effect; nearly all actives have a fitted effect of over 60% in size
#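 Cytotoxicity measured as CellTiter-Glo luminescence after 72 h at 37 C. Compound titrations were pinned onto drug-naive KB-3-1 parental adenocarcinoma cells grown in DMEM with 10% FBS, and normalized data fitted to concentration-response curves.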
# ELG1 repair inh – ELG1-dependent DNA repair inhibition; HEK293T ELG1-luciferase reporter, luminescence, 16 h; DNA damage induced by 5-fluorouridine; 2.3% of 330,000 active; Potency, µM (top dose mostly 46.1 µM), without a hit: top-dose activity change, negative = inhibition, usual class: inhibitors; note: % is set by controls: 0 for no effect and ±100 for the full control effect; nearly all actives have a fitted effect of over 55% in size
#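 Reporter activity after DNA damage by 5-fluorouridine is monitored. Compound-treated cells incubate 16 hr at 37 °C, then ONE-Glo is added for 30 min before luminescence reading.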
# Starred values were filed as active, the others as inactive; i = inactive; ? = inconclusive; . = no result shown. Hits are enriched below; roughly 8.2% of the tested compounds scored in any of these assays. Calls come from the whole dose curve; as a rule, active = well fitted curve in the direction sought with a large enough effect; inconclusive = small, poorly fitted or top-dose-only effect, or another doubt; inactive = no such curve, though single readings can be large; an effect the other way counts as inactive or inconclusive. Potency is the fitted concentration of half-maximal effect.
SMILES,MCF10A rereplic,KB-V1 cytotox,SW480 rereplic,KB-3-1 tox,ELG1 repair inh
COc1ccc(CCNC(=O)c2ccc(CN3CCC(Cc4ccccc4)CC3)cc2)cc1,10%,9.2µM*,-11%,i,-8%
CCOC(=O)c1cnc2c(Cl)cc(Cl)cc2c1NCCOCCO,-4%,i,-1%,i,18µM*
COc1cc2nc(C)sc2cc1SC,1%,i,-4%,i,15%
Cc1ccc(S(=O)(=O)NCC(=O)NCC(=O)NCCc2ccc(Cl)cc2)cc1C,.,i,.,i,.
COc1ccc(COCC(O)CN2CCC(CN3C(=O)c4cccc5cccc(c45)C3=O)CC2)cc1OC (stereo unspecified),-1%,?,-695%,i,?
CC(=O)N1CCc2c(sc3c2c(=O)n(Cc2ccccc2)c(=O)n3Cc2ccccc2Cl)C1,.,i,.,i,.
COc1cc(-c2nc3cc(C)ccn3c2NC2CCCCC2)ccc1-c1ccc(C(C)=O)cc1,?,i,?,i,?
COc1ccc(CNC(=O)CNC(c2ccccc2)c2ccccc2)cc1OC,20%,8.2µM*,-3%,i,8%
COc1ccc2c(c1)c1c(c(=O)n(-c3ccc(C)cc3)c(=O)n1CC(=O)c1ccc(Cl)cc1)n2C,.,?,.,i,.
C/C(N)=C(/C#N)C(=O)CSc1nc2ccccc2c(=O)n1CCCO,0%,i,-3%,i,-2%
O=C1OCC2=C1C(c1ccc(F)cc1)Sc1ccccc1N2 (stereo unspecified),15%,?,-6%,i,3%
CCOc1ccc(CN(C)CC(O)COC(c2ccc(OC)cc2)c2ccc(OC)cc2)cc1 (stereo unspecified),18µM*,?,?,?,?
COC(=O)CC1(C(=O)OC)Oc2ccc(Br)cc2C(=O)N1c1cccc(Cl)c1Cl (stereo unspecified),?,5.2µM*,18µM*,?,?
N#Cc1nc(-c2ccco2)oc1N1CCc2ccccc2C1,?,8.2µM*,10%,i,?
Cc1cc(NCCCn2ccnc2)n2nc(C)c(-c3ccc(Cl)cc3)c2n1,21%,23µM*,3%,?,?
c1ccc(-n2nnnc2-c2cnc(-c3ccncc3)nc2-c2cccs2)cc1,-1%,?,-9%,i,0%
CC(C)(C)c1ccc(C(CC(=O)O)NC(=O)Cc2ccccc2)cc1 (stereo unspecified),-4%,i,-4%,i,17%
O=C(CSc1nc(-c2ccco2)cc(C(F)(F)F)n1)Nc1ccc2c(c1)OCO2,-2%,18µM*,-7%,?,?
O=C(Nc1ccc(F)cc1)Nc1ccccc1N1CCCCC1,9%,?,-7%,?,13µM*
O=C(NNC1=Nc2ccccc2SC1)c1ccc(F)cc1,2%,i,-6%,?,9.2µM*
Clc1ccc(-n2cc(-c3ccc(Br)cc3)[n+]3c2CCCCC3)cc1,6%,i,?,?,?
Cc1ccc(S(=O)(=O)N2CCCC2C(=O)Nc2nc3c(s2)CCCC3)cc1 (stereo unspecified),18%,i,7%,?,-26%
CCn1c(=N)c(C(=O)NCc2ccccc2)cc2c(=O)n3cc(C)ccc3nc21,.,?,.,i,.
CCCC[C@@H]1CC2=C(C(=O)OC(C)(C)O2)[C@H](c2ccc(C(C)C)cc2)O1,.,i,.,i,.
COC(=O)c1c(NC(=O)/C=C/C(=O)O)sc(C)c1-c1ccc(C)c(C)c1,16µM*,i,?,?,-6%
SMILES,MCF10A rereplic,KB-V1 cytotox,SW480 rereplic,KB-3-1 tox,ELG1 repair inh
COc1ccc(C(O)P(=O)(OCC(C)C)OCC(C)C)c(OC)c1 (stereo unspecified),-2%,16µM*,-3%,i,-3%
CCOc1ccc(NC(=O)CN(C)C(=O)/C=C/c2ccco2)cc1OCC,-2%,i,6%,i,0%
C=Cc1ccc(Cn2c(C)c(C(=O)NCc3ccc4c(c3)OCCO4)sc2=O)cc1,.,9.2µM*,.,?,.
CC(C)(C)S(=O)(=O)c1cnc2c(-c3ccc(Cl)cc3)cnn2c1N,14%,i,-13%,?,8%
S=C(NCCCc1cnc[nH]1)NCCCN(Cc1ccc(Cl)cc1)c1ccc(Br)cc1,.,i,.,i,.
COC(=O)c1ccccc1S(=O)(=O)N(Cc1ccco1)Cc1cc2cc(OC)ccc2[nH]c1=O,-2%,8.2µM*,0%,i,23µM*
O=C1c2ccccc2-c2onc3ccc(Oc4ccccc4)c1c23,?,23µM*,9%,?,?
COc1ccc(CCNC(=O)c2cc3cc(F)ccc3nc2C)cc1OC,-1%,?,8%,i,.
O=C(CSc1nc(=O)n2ccccc2n1)N1CCN(c2ccccc2)CC1,16%,i,?,i,-4%
Cc1c2c(cc3c1[nH]c1ccccc13)C=NCC2,21µM*,?,?,?,.
Cn1c(=O)c2c(nc(NCCCN3CCOCC3)n2Cc2ccc(Cl)cc2)n(C)c1=O,0%,i,0%,i,-2%
Cc1ccc(/C=C/C(=O)c2c(C)nc3ccccn23)cc1,?,i,?,18µM*,?
N/C(=N\c1nnc(-c2ccncc2)s1)Nc1ccc(Cl)c(Cl)c1,.,i,.,i,.
CCN(CC)c1ccc2cc(C(=O)NNC(=O)c3ccc(S(=O)(=O)N4CCCCC4)cc3)c(=O)oc2c1,?,2.6µM*,2.9µM*,i,?
COc1cc(OCc2ccccc2)c(OC)c(OCc2ccccc2)c1,16µM*,i,?,i,.
COc1ccc(CNC(=O)CN2CCN(S(=O)(=O)c3ccccc3)CC2)cc1,0%,i,-2%,i,1%
CC1CCCCC12NC(=O)N(CC(=O)OCc1cccc(F)c1)C2=O (stereo unspecified),4%,i,-5%,i,-1%
Cc1cccc2sc(NC(=O)CCNS(=O)(=O)c3cccc4nonc34)nc12,17%,23µM*,4%,?,?
